# PP1 inh: PP1-alpha phosphatase inhibitors, primary screen, counter-screen for PP5 inhibitor project, biochemical, fluorescence, OMFP substrate, single point; Serine/threonine-protein phosphatase PP1-alpha catalytic subunit (Homo sapiens), P62136; purified PP1alpha; inhibition, % at 6.7 µM; 320,000 tested, 0.9% active; AID 2235, 2010;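 active = inhibition above the mean inhibition of all tested compounds plus 3 SD, computed separately for each screening campaign, cut at about 15% in these data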
# pPAFAH FP inh: pPAFAH enzyme inhibitors, primary screen, biochemical, fluorescence polarization, human. Platelet-activating factor acetylhydrolase (Homo sapiens), Q13093. recombinant pPAFAH, FP-rhodamine probe fluorescence polarization. inhibition, % at 3.39 µM. AID 463082, 2010. 330,000 tested, 1.5% active;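 active = inhibition above the mean inhibition across the screen plus 3 SD, cut at about 25% in these data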;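 also: inhibitors block binding of the rhodamine activity-based probe so polarization drops; 0% = enzyme with DMSO and 100% = wells lacking pPAFAH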
# PAFAH2 FP inh: PAFAH2 enzyme inhibitors, primary screen, biochemical, fluorescence polarization, human; recombinant PAFAH2, FP-rhodamine activity probe; AID 492956, 2010; Platelet-activating factor acetylhydrolase 2, cytoplasmic (Homo sapiens), Q99487; inhibition, % at 3.39 µM; 340,000 tested, 0.99% active;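 active = inhibition above the mean over all tested compounds plus 3 SD, cut at about 30% in these data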;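 also: inhibitors block probe labeling of enzyme so polarization drops; 0% = enzyme with DMSO and 100% = wells lacking PAFAH2 protein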
# PAFAH1B3 inh: PAFAH1B3 enzyme inhibitors, primary screen, biochemical, fluorescence polarization, human. Platelet-activating factor acetylhydrolase IB subunit alpha1 (Homo sapiens), Q15102. recombinant PAFAH1B3, FP-rhodamine probe. inhibition, % at 3.39 µM. 340,000 tested, 0.28% active. AID 492972, 2010;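 active = inhibition above the screen-wide average of all tested compounds plus 3 SD, cut at about 25% in these data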;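 also: 0% = enzyme with DMSO only and 100% = wells lacking PAFAH1B3 protein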
# Target sequence (Q15102 whole entry, looked up): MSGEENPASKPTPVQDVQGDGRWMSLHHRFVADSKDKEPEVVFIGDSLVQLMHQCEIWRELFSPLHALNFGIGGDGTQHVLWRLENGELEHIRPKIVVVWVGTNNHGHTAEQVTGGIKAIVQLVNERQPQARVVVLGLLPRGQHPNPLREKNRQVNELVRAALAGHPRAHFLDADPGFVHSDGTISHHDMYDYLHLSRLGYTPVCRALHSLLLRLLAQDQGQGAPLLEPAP
# PAFAH1B2 inh: PAFAH1B2 enzyme inhibitors, primary screen, biochemical, fluorescence polarization, human. inhibition, % at 3.39 µM. AID 492953, 2010. recombinant PAFAH1B2, FP-rhodamine activity probe. 340,000 tested, 1.2% active;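 active = inhibition above the mean of all tested compounds plus 3 SD, cut at about 24% in these data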;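 also: 0% = enzyme with DMSO and 100% = wells lacking PAFAH1B2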
# Target sequence (P68402 whole entry, looked up): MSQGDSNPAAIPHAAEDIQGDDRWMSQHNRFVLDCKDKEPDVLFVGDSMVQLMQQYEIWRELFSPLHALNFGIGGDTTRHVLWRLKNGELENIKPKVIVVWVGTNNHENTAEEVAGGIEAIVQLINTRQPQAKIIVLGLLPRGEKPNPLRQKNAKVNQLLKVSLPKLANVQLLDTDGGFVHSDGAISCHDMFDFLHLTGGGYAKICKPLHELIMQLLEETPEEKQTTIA
# PP5 primary: PP5 phosphatase inhibitors, primary screen, biochemical, fluorescence; Serine/threonine-protein phosphatase 5 (Homo sapiens), P53041; purified PP5c, OMFP substrate fluorescence; inhibition, % at 6.7 µM; 320,000 tested, 0.18% active;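 active = inhibition above the campaign's mean inhibition across all tested compounds plus 3 SD, cut at about 9.5% in these data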;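 also: 0% = DMSO only and 100% = 100 µM cantharidin control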
# PAFAH2 confirm: PAFAH2 enzyme inhibitors, confirmation, biochemical, fluorescence polarization, human. 2,300 tested, 65% active. inhibition, % at 3.39 µM. AID 493030, 2011. shares compounds with PAFAH2 FP inh. recombinant PAFAH2, FP-rhodamine activity probe;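 active = mean inhibition over three repeats above a set limit taken from the earlier primary screen, cut at about 30% in these data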;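 also: inhibitor blocks binding of rhodamine activity probe so polarization falls; 0% = enzyme with DMSO and 100% = wells lacking PAFAH2 protein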
# * = called active by the depositor; . = not tested or not shown. An excerpt weighted towards active compounds, which were near 3.4% of everything screened.
SMILES,PP1 inh,pPAFAH FP inh,PAFAH2 FP inh,PAFAH1B3 inh,PAFAH1B2 inh,PP5 primary,PAFAH2 confirm
O=C1C(c2ccccc2)C2C=CC(C2)N1O (stereo unspecified),.,.,-1,-1,8,.,.
O=C1CCCC/C=C\C[C@H](CC(=O)N(CCO)Cc2ccccc2)C(=O)N[C@@H](Cc2ccccc2)CO1,.,0,45*,9,17,.,28
O=C(COC(=O)c1ccccc1O)NC12CC3CC(CC(C3)C1)C2,.,11,68*,8,11,.,63*
Cc1cccn2c(=O)c(C=O)c(N3CCN(c4ccc(F)cc4)CC3)nc12,0,-3,1,5,-1,1,.
Cc1ccc(S(=O)(=O)N2CCOCC2)cc1NC(=O)COC(=O)c1cncc(Br)c1,.,4,6,12,-2,.,.
Cc1ccnc(N=Cc2nc(-c3ccccc3Br)oc2O)c1,2,0,63*,10,2,0,60*
Cc1ccc(S(=O)(=O)N2CC(C(=O)O)=CC[C@H]2c2ccc3c(c2)OCO3)cc1,-2,1,3,4,7,0,.
O=C(COC(=O)c1ccccc1)NC1CCCC1,7,7,73*,6,8,-7,58*
Cc1ccccc1NC(=O)COC(=O)c1cccc(S(=O)(=O)N2CCCCC2)c1,-2,8,45*,8,2,-3,28
C[C@]12C(=O)N(c3ccc(Br)cc3)C(=O)N1[C@H]1c3ccccc3OC[C@@H]1[C@H]2c1ccccc1,.,-3,5,7,-3,.,.
CCOc1ccc(CCNC(=O)CSc2n[nH]c(N)n2)cc1OCC,-1,2,-3,-14,-5,-1,.
N/C(CC1CC1(Cl)Cl)=N\OC(=O)c1ccccc1 (stereo unspecified),0,3,83*,-4,7,0,78*
O=Cc1cc(N=Nc2ccc(S(=O)(=O)O)cc2)ccc1O,4,6,3,2,7,-1,.
CN(C)c1ccc(/C=N/N=C(N)N)cc1[N+](=O)[O-],0,-1,11,7,2,3,.
Cc1ccc(S(=O)(=O)N2CCCCC2)cc1NC(=O)COC(=O)c1ccccc1F,0,12,52*,0,-5,-1,53*
CC(CC(=O)Nc1ccc2c(c1)OCO2)c1ccccc1 (stereo unspecified),4,8,5,9,2,-2,.
O=C(Nc1ccc2nc3n(c(=O)c2c1)CCCCC3)C(=O)N1CCN(c2ccc(F)cc2)CC1,-1,3,-2,3,1,-2,.
Cc1c(C(=O)OC(C)C)sc(NC(=O)c2cnccn2)c1C(=O)OC(C)C,.,.,2,8,2,.,.
CC(C)c1ccc(NC2CCCN(C(=O)c3ccnn3C)C2)cc1 (stereo unspecified),0,4,3,-5,5,0,.
COc1ccc(OC)c(/C=C/C(=O)OCC(=O)Nc2ccc(Cl)c(S(=O)(=O)N(C)C)c2)c1,1,-2,45*,-1,3,0,42*
O=C(CCNC(=O)c1ccc(Br)cc1)NC1CCCc2ccccc21 (stereo unspecified),-1,3,-2,-2,2,-3,.
Cc1ccccc1C(=O)NCCCNC(=O)c1ccccc1C,-5,0,.,.,.,-2,.
CCOC(=O)c1ccc(CN2Cc3ccccc3C2=O)cc1,-3,2,1,11,2,-3,.
O=C1C(=Cc2ccco2)CCC1=Cc1ccco1,.,.,56*,5,4,.,18
O=C(O)c1cc(-c2ccccc2)n(-c2ccccc2C(=O)O)n1,1,3,-4,9,0,-1,.
SMILES,PP1 inh,pPAFAH FP inh,PAFAH2 FP inh,PAFAH1B3 inh,PAFAH1B2 inh,PP5 primary,PAFAH2 confirm
O=C(O)c1cccc(N/N=C/C2=C(Cl)c3cc(Cl)ccc3SC2)c1,.,.,36*,17,15,.,15
N#C/C(=N\Nc1ccc(S(=O)(=O)N2CCOCC2)cc1)C(N)=S,1,6,1,4,6,2,.
O=C(COC(=O)/C=C/c1ccc(F)cc1)NC1CCCCCC1,.,12,89*,3,0,.,81*
CC1CCCC(NC(=O)COC(=O)COc2ccccc2Cl)C1C (stereo unspecified),-1,0,4,1,-2,1,.
CC12CCC(=O)N1C(C(=O)NNC(=O)c1ccccc1Cl)CS2 (stereo unspecified),-6,3,3,0,3,-4,.
COc1ccc(C(=O)OCC(=O)NC2CCCCCC2)c(OC)c1,.,.,82*,11,4,.,78*
COC(=O)c1ccccc1NC(=O)CN1C(=O)NC2(CCCCCCC2)C1=O,1,-4,85*,0,3,1,6
O=c1oc(-c2ccccc2F)nc2c1cnn2-c1ccccc1,-5,0,74*,8,4,2,45*
Cc1ccc2nc(-c3ccc(Br)o3)oc(=O)c2c1,2,3,66*,7,-4,2,66*
Nc1cc(Cl)ccc1C(=O)OCC(=O)NC1CCCCC1,-2,-3,33*,9,-2,-2,31*
COc1ccc(C#Cc2c(-c3ccsc3)oc3ccc(-c4cc(OC)c(OC)c(OC)c4)cc23)cc1,2,0,-5,3,2,0,.
Cc1ccc(C)c(CSc2nnc(C)c(=O)[nH]2)c1,4,0,-4,6,6,1,.
CCc1nnc(NC(=O)CSc2nnc(-c3ccccc3NC(=O)c3ccccc3)o2)s1,-2,0,34*,3,4,2,-3
Cc1ccc(NC(=S)N2CCCCC2CO)cc1C (stereo unspecified),-1,-1,5,10,2,2,.
COc1ccc(C(=O)CSc2nc(-c3ccccn3)nc(C)c2Cl)cc1,15,3,-5,3,4,-1,.
O=C(COC(=O)c1ccc(Cl)nc1)Nc1cc(S(=O)(=O)N2CCCCC2)ccc1Cl,2,3,38*,6,0,-1,13

# Screens as filed in PubChem BioAssay.
